The source made the active and inactive calls. The calls were made as follows: active = hit-call score of the fitted dose curve at least 0.9, where 1 is the maximum; inactive = score below 0.9.
Legend:
Conditions in all cases: mRNA level, 48 h; actives raise or lower the signal
[1] = read-out: Fatty acid synthase (Homo sapiens) (UniProt P49327); test: LTEA_HepaRG_FASN: Life Technologies and Expression Analysis (LTEA) Assay for Fatty Acid Synthase (FASN) using HepaRG (AID 2283448)
Procedure, shortened: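 FASN expression changes, up or down relative to 0.5% DMSO, were measured by qRT-PCR in human HepaRG cells after 48 h treatment with chemicals at eight concentrations (half-log steps from 100 uM).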

[2] = read-out: Cyclin D2 (CCND2), CCND2 (gene 894); test: LTEA_HepaRG_CCND2: Life Technologies and Expression Analysis (LTEA) Assay for Cyclin D2 (CCND2) using HepaRG (AID 2283449);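 also: CCND2 transcript measured by TaqMan qRT-PCR and normalised to three housekeeping genes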
Procedure, shortened: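 Differentiated human HepaRG cells were exposed for 48 h in serum-free induction medium to eight half-log concentrations topping at 100 uM (0.5% DMSO vehicle). CCND2 mRNA was quantified by TaqMan qRT-PCR, normalised to ACTB, GAPDH and POLR2A, and fitted bidirectionally against DMSO.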

[3] = read-out: Cyclin Dependent Kinase Inhibitor 1A (CDKN1A), CDKN1A (gene 1026); test: LTEA_HepaRG_CDKN1A: Life Technologies and Expression Analysis (LTEA) Assay for Cyclin Dependent Kinase Inhibitor 1A (CDKN1A) using HepaRG (AID 2283450)
Procedure, shortened: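 Differentiated HepaRG cells in serum-free induction medium, exposed 48 h in duplicate to eight half-log concentrations up to 100 uM in 0.5% DMSO. mRNA measured by TaqMan qRT-PCR, normalized to ACTB, GAPDH, POLR2A; bidirectional fit versus DMSO.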

[4] = read-out: Cyclin D1 (CCND1), CCND1 (gene 595); test: LTEA_HepaRG_CCND1: Life Technologies and Expression Analysis (LTEA) Assay for Cyclin D1 (CCND1) using HepaRG (AID 2283451)
Procedure, shortened: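 Differentiated HepaRG cells exposed 48 h in serum-free induction medium to eight half-log concentrations from 100 uM top, 0.5% DMSO, duplicates. CCND1 mRNA measured by Fluidigm TaqMan qRT-PCR, normalised to ACTB, GAPDH, POLR2A; bidirectional fit.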

[5] = read-out: catalase (CAT), CAT (gene 847); test: LTEA_HepaRG_CAT: Life Technologies and Expression Analysis (LTEA) Assay for catalase (CAT) using HepaRG (AID 2283452);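 as to AC50: TaqMan qRT-PCR signal normalized to ACTB GAPDH and POLR2A housekeeping genes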
Procedure, shortened: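 Differentiated HepaRG cells in serum-free induction medium were dosed 48 h in duplicate, eight half-log concentrations from 100 uM in 0.5% DMSO. Transcript measured by TaqMan qRT-PCR, normalised to ACTB/GAPDH/POLR2A, fitted bidirectionally against DMSO.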

[6] = read-out: flavin-containing dimethylaniline monooxygenases 3 (FMO3), FMO3 (gene 2328); test: LTEA_HepaRG_FMO3: Life Technologies and Expression Analysis (LTEA) Assay for flavin-containing dimethylaniline monooxygenases 3 (FMO3) using HepaRG (AID 2283453)
Procedure, shortened: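 Differentiated HepaRG cells in serum-free induction medium, exposed 48 h in duplicate to 8 half-log concentrations up to 100 uM in 0.5% DMSO. FMO3 mRNA by qRT-PCR, normalized to ACTB, GAPDH, POLR2A; bidirectional fit vs DMSO.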

[7] = read-out: Cytochrome P450 (CYP1A1), CYP1A1 (gene 1543); test: LTEA_HepaRG_CYP1A1: Life Technologies and Expression Analysis (LTEA) Assay for Cytochrome P450 (CYP1A1) using HepaRG (AID 2283454)
Procedure, shortened: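 Differentiated human HepaRG cells, after 48 h plating, exposed in duplicate for 48 h in serum-free induction medium to 8 half-log concentrations up to 100 uM in 0.5% DMSO. CYP1A1 mRNA by qRT-PCR, normalized to ACTB/GAPDH/POLR2A; bidirectional fit versus DMSO.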

[8] = read-out: CFLAR gene, CFLAR (gene 8837); test: LTEA_HepaRG_CFLAR: Life Technologies and Expression Analysis (LTEA) Assay for CFLAR gene using HepaRG (AID 2283455)
Procedure, shortened: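 HepaRG cells were plated for 48 h, switched to serum-free induction medium, then exposed in duplicate for 48 h to 8 concentrations (top 100 uM, half-log steps, 0.5% DMSO). CFLAR mRNA was measured by qRT-PCR, normalized to ACTB, GAPDH and POLR2A.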

Fatty acid synthase (Homo sapiens), sequence (P49327 whole entry, looked up): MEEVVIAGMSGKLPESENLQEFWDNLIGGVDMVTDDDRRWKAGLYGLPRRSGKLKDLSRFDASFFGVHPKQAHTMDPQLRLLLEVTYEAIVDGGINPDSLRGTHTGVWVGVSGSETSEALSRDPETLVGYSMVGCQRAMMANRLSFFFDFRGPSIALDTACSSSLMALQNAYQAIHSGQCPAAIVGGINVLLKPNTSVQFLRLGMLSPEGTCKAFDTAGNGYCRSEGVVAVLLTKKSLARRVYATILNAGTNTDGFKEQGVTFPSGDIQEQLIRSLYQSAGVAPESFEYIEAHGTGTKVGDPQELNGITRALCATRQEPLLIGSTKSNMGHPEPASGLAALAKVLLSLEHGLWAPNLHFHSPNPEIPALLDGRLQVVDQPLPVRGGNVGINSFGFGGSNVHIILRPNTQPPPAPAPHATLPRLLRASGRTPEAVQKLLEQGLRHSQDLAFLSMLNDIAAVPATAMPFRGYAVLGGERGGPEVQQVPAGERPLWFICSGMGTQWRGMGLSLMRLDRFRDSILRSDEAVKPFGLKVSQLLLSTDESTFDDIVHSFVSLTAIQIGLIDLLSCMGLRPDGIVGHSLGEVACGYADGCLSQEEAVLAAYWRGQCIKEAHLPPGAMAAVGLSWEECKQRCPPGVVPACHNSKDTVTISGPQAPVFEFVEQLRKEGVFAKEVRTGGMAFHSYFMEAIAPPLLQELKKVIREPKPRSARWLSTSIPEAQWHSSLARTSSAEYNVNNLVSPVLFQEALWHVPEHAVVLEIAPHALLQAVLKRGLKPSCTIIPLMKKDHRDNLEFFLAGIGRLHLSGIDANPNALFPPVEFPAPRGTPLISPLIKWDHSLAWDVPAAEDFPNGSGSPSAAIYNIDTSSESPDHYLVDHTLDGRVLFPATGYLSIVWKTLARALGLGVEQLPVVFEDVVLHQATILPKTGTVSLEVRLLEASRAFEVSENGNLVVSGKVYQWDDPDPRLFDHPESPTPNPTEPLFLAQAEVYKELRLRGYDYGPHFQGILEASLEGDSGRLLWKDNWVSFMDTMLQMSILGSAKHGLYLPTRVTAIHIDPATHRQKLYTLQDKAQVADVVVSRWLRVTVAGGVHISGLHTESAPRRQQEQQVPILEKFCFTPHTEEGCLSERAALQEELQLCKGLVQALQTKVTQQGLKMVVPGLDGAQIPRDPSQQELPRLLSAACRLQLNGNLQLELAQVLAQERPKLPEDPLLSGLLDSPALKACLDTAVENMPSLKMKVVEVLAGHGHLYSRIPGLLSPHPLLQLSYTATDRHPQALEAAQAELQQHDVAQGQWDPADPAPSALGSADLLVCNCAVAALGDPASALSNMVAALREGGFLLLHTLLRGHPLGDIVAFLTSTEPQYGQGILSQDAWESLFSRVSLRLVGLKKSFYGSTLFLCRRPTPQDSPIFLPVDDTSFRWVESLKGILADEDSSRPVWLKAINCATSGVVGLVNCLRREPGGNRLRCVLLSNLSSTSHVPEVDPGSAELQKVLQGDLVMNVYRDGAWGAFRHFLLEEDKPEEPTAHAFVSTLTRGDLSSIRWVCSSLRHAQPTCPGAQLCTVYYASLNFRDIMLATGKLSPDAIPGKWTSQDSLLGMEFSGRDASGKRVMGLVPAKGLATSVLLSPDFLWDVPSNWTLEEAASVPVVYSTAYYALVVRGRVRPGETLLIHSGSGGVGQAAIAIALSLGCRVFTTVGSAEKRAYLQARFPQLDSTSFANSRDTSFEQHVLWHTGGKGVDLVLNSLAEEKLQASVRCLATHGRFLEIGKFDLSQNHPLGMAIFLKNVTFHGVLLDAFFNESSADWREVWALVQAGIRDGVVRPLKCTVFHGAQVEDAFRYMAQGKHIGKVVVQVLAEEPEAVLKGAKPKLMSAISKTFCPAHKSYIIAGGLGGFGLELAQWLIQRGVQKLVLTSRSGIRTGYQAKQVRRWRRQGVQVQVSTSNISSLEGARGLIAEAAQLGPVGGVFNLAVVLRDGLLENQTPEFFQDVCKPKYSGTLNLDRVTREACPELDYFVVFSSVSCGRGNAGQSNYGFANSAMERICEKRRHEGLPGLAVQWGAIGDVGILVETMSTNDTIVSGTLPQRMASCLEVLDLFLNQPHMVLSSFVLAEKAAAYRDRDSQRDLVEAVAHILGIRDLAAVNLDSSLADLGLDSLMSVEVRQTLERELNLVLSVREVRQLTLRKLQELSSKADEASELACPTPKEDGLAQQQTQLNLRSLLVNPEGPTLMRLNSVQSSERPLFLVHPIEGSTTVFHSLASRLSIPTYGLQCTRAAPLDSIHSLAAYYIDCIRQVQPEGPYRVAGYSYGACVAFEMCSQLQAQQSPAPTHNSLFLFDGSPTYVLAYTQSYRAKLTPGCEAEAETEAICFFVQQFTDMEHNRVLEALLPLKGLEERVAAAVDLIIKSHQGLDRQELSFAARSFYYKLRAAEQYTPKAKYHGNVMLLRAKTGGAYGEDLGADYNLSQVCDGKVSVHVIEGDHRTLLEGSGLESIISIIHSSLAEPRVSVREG

| SMILES | outcome [1] | outcome [2] | AC50 [3] | outcome [4] | AC50 [5] | AC50 [6] | outcome [7] | outcome [8] | outcome [3] | outcome [5] | outcome [6] | AC50 [7] |
| --- | --- | --- | --- | --- | --- | --- | --- | --- | --- | --- | --- | --- |
| CCc1nc(N)nc(N)c1-c1ccc(Cl)cc1 | inactive | inactive | 70.2 µM (active) | inactive | 30.6 µM (active) | 69.4 µM (active) | inactive | inactive | – | – | – | – |
| c1ccc2occc2c1 | – | inactive | – | inactive | – | – | inactive | inactive | inactive | inactive | inactive | – |
| CCCCC(CC)COP(=O)(OCC(CC)CCCC)OCC(CC)CCCC (centres undefined) | inactive | inactive | – | inactive | – | – | – | inactive | inactive | inactive | inactive | 25.6 µM (active) |
| CC(C)OC(=O)C(C)(C)Oc1ccc(C(=O)c2ccc(Cl)cc2)cc1 | – | inactive | – | inactive | – | – | – | inactive | inactive | inactive | inactive | 50 µM (active) |
| CC(C)c1cccc(C(C)C)c1NC(=O)NS(=O)(=O)c1cc(C(C)(C)O)co1 | – | inactive | – | inactive | – | – | inactive | inactive | inactive | inactive | inactive | – |
| CCCCCCCC(=O)OC | inactive | inactive | – | inactive | – | 12.1 µM (active) | inactive | inactive | inactive | inactive | – | – |
| CC(=O)CC(c1ccccc1)c1c(O)c2ccccc2oc1=O (centres undefined) | – | inactive | – | inactive | – | – | inactive | inactive | inactive | inactive | inactive | – |
| Cn1cnc2c1c(=O)[nH]c(=O)n2C | inactive | inactive | – | inactive | – | – | – | inactive | inactive | inactive | inactive | – |
| C=CCc1ccc(OC)c(OC)c1 | – | inactive | – | inactive | – | – | inactive | inactive | inactive | inactive | inactive | – |
| COC(=O)CCCC(=O)OC | – | inactive | – | inactive | – | – | inactive | inactive | inactive | inactive | – | – |
| C/C=C/C=C/C(=O)O | inactive | inactive | – | inactive | – | – | – | inactive | inactive | inactive | inactive | 76.6 µM (active) |
| CSc1ccc(Oc2ccc(S(N)(=O)=O)cc2CN(C)C)cc1C | – | inactive | – | inactive | – | 77.7 µM (active) | – | inactive | inactive | inactive | – | 69.8 µM (active) |
| CCCCCCC(CCCCCCCCCCC(=O)OCC(COC(C)=O)OC(C)=O)OC(C)=O (centres undefined) | inactive | inactive | – | inactive | – | – | inactive | inactive | inactive | inactive | – | – |
| OCC(O)CO | inactive | inactive | – | inactive | – | – | inactive | inactive | inactive | inactive | – | – |
| CC(C)COC(=O)CCCCC(=O)OCC(C)C | inactive | inactive | – | inactive | – | – | inactive | inactive | inactive | inactive | inactive | – |

Source: PubChem BioAssay (EPA / NIEHS)
